An excerpt weighted towards active compounds, which were near 2.2% of everything screened.
EBNA-1 inh: blocks EBNA-1 binding to DNA; EBNA-1 DNA binding, fluorescence polarization; inhibition, % at 14.8 µM; 300,000 tested, 0.34% active; in the data active = inhibition above about 28%
NALP1 yeast inh: blocks the NALP1 inflammasome reconstituted in yeast. S. cerevisiae NALP1/ASC/caspase-1 growth, X-gal OD620, 72 h. inhibition, % at 10 µM. 280,000 tested, 0.61% active. AID 2071; in the data active = inhibition mostly above about 24%, no sharp cut-off; inactive = mostly below about 32%
PolyA inh: yeast polyadenylation inhibition; activity score, % at 12 µM; 300,000 tested, 0.02% active; AID 1875; S. cerevisiae SKY197-pL101 polyadenylation reporter, beta-gal luminescence; efflux-impaired pdr1/pdr3 knockout yeast; score 100 = 6 SD above DMSO;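 active = lowest replicate activity score at least 50, where 100 means six control SD above control mean; inconclusive = lowest score under 50 but half or more replicates reach 50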;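 note: yeast exposed to compound for 9 h at 30 °C; higher score means more reporter readthrough which indicates perturbed polyadenylation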
dFosB activator: mouse delta FosB homodimer activation; AID 493131; purified delta FosB, TAMRA-CDK5 oligo fluorescence polarization; percent of positive-control signal above neutral wells; activation, % at 25 µM; P13346; 340,000 tested, 0.99% active;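 active = mean activation above about 17%, with every replicate also reaching it, limit read from the data, passing the limit was not always enough; inconclusive = only one of the two conditions met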
NLRP3 yeast inh: NALP3 inhibition in yeast | inhibition, % at 10 µM | Yeast reconstituted NLRP3/ASC/caspase-1, beta-gal luminescence, 24 h | 330,000 tested, 0.39% active;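 active = inhibition of 50% or more; inactive = inhibition below 50%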
ZTA counter: counter-screen for EBNA-1 inhibitors: inhibitors of Epstein-Barr virus ZTA; inhibition, % at 11 µM; 320,000 tested, 0.15% active; AID 2234; ZTA-DNA binding, fluorescence polarization; in the data active = inhibition above about 33%
Target sequence (P03206 whole entry, looked up): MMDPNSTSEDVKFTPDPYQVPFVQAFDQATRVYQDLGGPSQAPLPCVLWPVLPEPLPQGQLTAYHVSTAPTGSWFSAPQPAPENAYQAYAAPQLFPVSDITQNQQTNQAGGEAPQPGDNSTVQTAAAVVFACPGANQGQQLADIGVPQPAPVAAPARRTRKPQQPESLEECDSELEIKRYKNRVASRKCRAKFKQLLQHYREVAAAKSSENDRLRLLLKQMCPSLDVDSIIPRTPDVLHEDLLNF
Of the large screens only hits and unclear results are named; the others gave an inactive call.

COc1cc2sc3cc(NCC[C@@H]4CCCN4C)ccc3c(=O)c2cc1OC	dFosB activator 29.9 (no result: EBNA-1 inh, NALP1 yeast inh, PolyA inh, ZTA counter)
COC(=O)COc1ccc(-c2ccccc2)cc1C=O	none
COCCOC(=O)c1c(NC(=O)CN(C)c2ccccc2)sc(C(N)=O)c1C	none
CC(C)(C)c1ccc(OCCNC(=S)Nc2ccccc2)cc1	NALP1 yeast inh 30
CCN(CCN(C)C)C(=O)Cn1ncc2c1-c1cc(C)ccc1OC2	NALP1 yeast inh 41.4
CCN1/C(=C/c2ccc3cc(C)ccc3[n+]2CC)Sc2cc(C)c(C)cc21	none (no result: EBNA-1 inh, PolyA inh, ZTA counter)
CC1CN(S(=O)(=O)c2ccc(-c3nc4ccccc4s3)cc2)CC(C)O1 (centres undefined)	NALP1 yeast inh 30.4
CCOc1ccc2c(=O)c(Oc3ccccc3OCC)coc2c1	NALP1 yeast inh 44
Cc1ccc(-n2nnc3c(=O)n(CC(=O)c4ccccc4)cnc32)cc1	none
COc1ccc(OC)c(Nc2nc(NCc3ccco3)c3ccccc3n2)c1	PolyA inh inconclusive, dFosB activator 53
COc1cc(C(=O)N[C@H](C(=O)NC(C)C23CC4CC(CC(C4)C2)C3)C(C)C)cc(OC)c1OC (some centres undefined)	NALP1 yeast inh 41
CCOc1ccc(/C=C2/SC(=S)N(CCC(=O)Nc3ccc(C(=O)O)cc3)C2=O)cc1	dFosB activator 47.9
O=C(Nc1ccc2c(c1)OCO2)C1CC(=O)N(c2ccc3c(c2)OCCO3)C1 (centres undefined)	none
CC(=O)c1c(C)[nH]c(C(=O)N2CCN(c3ncccn3)CC2)c1C	NALP1 yeast inh 38
CC(C)(C)c1ccc(S(=O)(=O)NCC(=O)N2CCCC2)cc1	none
Cn1c(=O)[nH]c(=O)c2c1nc(SCC(=O)Nc1ccccc1)n2Cc1ccccc1	dFosB activator 53.7 (no result: NALP1 yeast inh)
Cc1cccc(N(C)S(=O)(=O)c2csc(C(N)=O)c2)c1	none
COc1ccc(NC(=O)CN(C)C(=O)c2cccc(S(=O)(=O)Nc3ccccc3Cl)c2)cc1	none (no result: NALP1 yeast inh)
CCCCNc1nc(-c2ccccc2)nc(-n2ccnc2)n1	NALP1 yeast inh 44.0
COc1cc2c(cc1OC)C(c1cccc(C)c1)CC(=O)N2 (centres undefined)	NALP1 yeast inh 44.5
CCC(=O)Nc1nnc(CCc2ccccc2)s1	none
CC(NC(=O)COC(=O)CN1C(=O)c2ccccc2C1=O)c1ccccc1 (centres undefined)	none (no result: EBNA-1 inh, NALP1 yeast inh, PolyA inh, ZTA counter)
CCOc1cc(/C=N/O)cc(Br)c1OCC	none
O=C(Cc1sc(-c2ccccc2Cl)nc1-c1ccccc1)Nc1ccccc1	none
Cc1ccccc1Nc1nnc(SCc2cc(=O)n3ccsc3n2)s1	NALP1 yeast inh 26.7
CC(C)c1csc(CN2CCC(CO)(Cc3cccc(F)c3)CC2)n1	none
O=[N+]([O-])/C=C/c1c(OCc2ccccc2)ccc2ccccc12	none
O=C(Nc1nc2nc(-c3ccccc3)cc(-c3ccccc3)n2n1)c1ccco1	dFosB activator 68
O=C(COC(=O)c1ccc(CSc2ccc(Cl)cc2)cc1)Nc1ccccc1	EBNA-1 inh 29
CCC(C(=O)NCCCN1CC(C)CC(C)C1)n1nc(C)c2sc3ccccc3c2c1=O (centres undefined)	none
CCCN1CCc2c(sc(NC(=O)c3ccc(S(=O)(=O)N(C)c4ccccc4)cc3)c2C(=O)NC)C1	dFosB activator inconclusive
CC(=O)Nc1sc2c(c1-c1nc3ccccc3s1)CCN(C(C)C)C2	NALP1 yeast inh 48, dFosB activator 35 (no result: PolyA inh)
CCN1CCN(c2ccc(NC(=O)c3ccc(Br)o3)cc2)CC1	none (no result: EBNA-1 inh, ZTA counter)
c1cc2c(cc1C1CCCCC1)c1c3n2CCCNC3CCC1 (centres undefined)	NALP1 yeast inh 41.4, dFosB activator 25.4
Clc1ccc2c(N/N=C/c3ccccc3Br)ccnc2c1	dFosB activator 45.7
COc1cc(C(=O)N2CCN(c3ccccn3)CC2)cc(OC)c1OC	none
CCn1c(SCc2nc(-c3ccccc3)no2)nnc1-c1ccco1	none
O=C(NCC(=O)N1CCC2(CC1)NCCc1[nH]cnc12)c1ccc2ccccc2c1	none
CCN(CC)S(=O)(=O)c1ccc(NC(=O)Cn2c(=O)oc3ccccc32)cc1	none
CCCOc1ncnc2c1[nH]c1ccc(OC)cc12	none
COc1ccc(/C=C2\N=C(C)OC2=O)cc1[N+](=O)[O-]	NALP1 yeast inh 39
